Compound activity as filed in PubChem.
SW480 rereplic = induces DNA re-replication in SW480 colon adenocarcinoma cells. Potency, µM (top dose mostly 46.1 µM), for the others: top-dose re-replication activation, usual class: activators. hit rate 1.8% among 340,000. SW480 DNA re-replication, Hoechst DNA content imaging, 48 h; further: % of control where 0% means no effect; nearly all actives have a fitted effect of over 55% in size
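Image-based read-out: total Hoechst fluorescence of nuclei (405 nm excitation, 500-530 nm emission), with hits raising the fraction of high-intensity nuclei. SW480 colon cells incubated 48 hr with compounds at 37 C.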
KB-3-1 tox = KB-3-1 parental cell cytotoxicity | AID 1347075 | hit rate 1.4% among 400,000 | Potency, µM (highest dose often 46.1 µM), actives largely listed as cytotoxic | KB-3-1 viability, CellTiter-Glo ATP luminescence, 72 h; further: on the % scale 0 is the no-effect control and ±100 the full control effect; nearly all actives have a fitted effect of over 60% in size
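Cytotoxicity in the drug-sensitive parental line KB-3-1 was scored as loss of CellTiter-Glo luminescence following 72 h incubation with compound. Values come from curve fitting of normalized concentration-response data.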
KB-V1 cytotox = kills drug-selected multidrug resistant KB-V1 cells; hit rate 3.4% among 400,000; KB-V1 MDR cells viability, CellTiter-Glo, 72 h; Potency, µM (top dose mostly 46.1 µM), hits mostly cytotoxic; further: on the % scale 0 is the no-effect control and ±100 the full control effect; nearly all actives have a fitted effect of over 60% in size
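Potencies derive from concentration-effect curves fitted to normalized luminescence (CellTiter-Glo) of KB-V1 cells treated for 72 h at 37 degrees C in phenol-red-free DMEM containing 10% FBS.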
12-LOX inh = blocks human arachidonate 12S-lipoxygenase. P18054. purified 12hLO, xylenol orange hydroperoxide absorbance. Potency, µM (highest dose often 108 µM), inactives show at the top dose activity change, negative = inhibition, usual class: inhibitors. hit rate 1.1% among 580,000. AID 1671190; further: on the % scale 0 is the no-effect control and ±100 the full control effect
Target sequence (P18054 whole entry, looked up): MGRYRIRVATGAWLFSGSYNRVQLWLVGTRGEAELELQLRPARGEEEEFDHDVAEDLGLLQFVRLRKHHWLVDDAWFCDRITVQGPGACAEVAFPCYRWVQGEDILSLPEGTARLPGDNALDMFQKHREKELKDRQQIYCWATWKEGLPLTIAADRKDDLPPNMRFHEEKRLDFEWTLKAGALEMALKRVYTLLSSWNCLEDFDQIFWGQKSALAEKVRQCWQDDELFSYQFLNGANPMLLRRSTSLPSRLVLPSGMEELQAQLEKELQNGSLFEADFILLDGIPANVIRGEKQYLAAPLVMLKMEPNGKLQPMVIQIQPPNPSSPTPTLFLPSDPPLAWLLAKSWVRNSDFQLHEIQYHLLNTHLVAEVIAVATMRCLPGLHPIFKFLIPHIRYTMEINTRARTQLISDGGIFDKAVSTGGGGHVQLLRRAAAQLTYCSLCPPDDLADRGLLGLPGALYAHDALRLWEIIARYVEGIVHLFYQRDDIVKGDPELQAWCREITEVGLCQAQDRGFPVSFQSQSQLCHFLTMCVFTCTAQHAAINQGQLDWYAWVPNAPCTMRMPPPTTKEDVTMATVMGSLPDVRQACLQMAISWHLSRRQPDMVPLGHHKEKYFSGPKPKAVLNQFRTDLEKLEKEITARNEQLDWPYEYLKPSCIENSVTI
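Purified human 12hLO at 150 nM in 25 mM Hepes, 0.01% Triton X-100, pH 7.0, preincubated 15 min at room temperature with compound. Reaction started with 40 uM arachidonic acid, 30 min at room temperature. Hydroperoxide measured by Fe-xylenol orange, 573/405 nm absorbance ratio.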
PINK1 expr mod = PINK1 expression modulation. PINK1 immunofluorescence, high-content cytometry, 24 h. Potency, µM (top dose mostly 76.6 µM), without a hit: at the top dose activation (PINK1 increase), usual class: activators. hit rate 0.2% among 410,000; active means well fitted activation curve with a large enough effect; inconclusive means small, poorly fitted or top-dose-only effect; cell line not stated here; further: % of control where 0% means no effect; nearly all actives have a fitted effect of over 65% in size
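Stable cell line, 250 cells/well, 12 h attachment; compounds pinned at 5 concentrations, 24 h; CCCP control. Fixed with nuclear dye, primary antibodies 12 h at 10 degrees C, secondary plus cell stain; laser-scanning cytometer read.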
MCF10A rerep = DNA re-replication induction in MCF 10a cells; MCF 10A DNA re-replication, Hoechst nuclear intensity, 48 h; Potency, µM (titrated, usually from 46.1 µM), for the others: top-dose activity, positive = re-replication, most hits filed as activators; hit rate 2.9% among 350,000; AID 624296; further: % of control where 0% means no effect; nearly all actives have a fitted effect of over 50% in size
Numbers without * were called inactive; i = inactive; ? = inconclusive; . = no result given; [ ] = dose if it differs, or a comment. Sampled rows, rich in hits. Any-hit rate of the full collection: about 5.8%. Unless noted, the call rests on the fitted dose curve; in most records, active means well fitted curve in the direction sought with a large enough effect; inconclusive means small, poorly fitted or top-dose-only effect, or another doubt; inactive means no such curve, though single readings can be large; an effect the other way counts as inactive or inconclusive. Potency means the concentration at half of the fitted maximal effect.

SMILES | SW480 rereplic | KB-3-1 tox | KB-V1 cytotox | 12-LOX inh | PINK1 expr mod | MCF10A rerep
OCCNc1nc(-c2ccccc2)c2cc(Cl)ccc2n1 | ? | i | ? | -3% | -2% | 21µM*
O=C(Cc1ccc(Cl)cc1Cl)N1CCN(c2ccccc2O)CC1 | . | . | . | 40µM* | . | .
O=C(NCc1cccnc1)C(=O)NCC(c1ccco1)N1CCOCC1 (centres undefined) | 13% | i | i | -3% | 0% | 9%
Cc1ccc(C)c2c1cc(C)c1nnc(SCC(=O)N3CCCc4ccccc43)n12 | -141% | ? | 9.2µM* | 16% | 1% | 4%
CC(C)c1nnc(NC(=O)c2nc(S(=O)(=O)Cc3ccccc3F)ncc2Cl)s1 | 12% | ? | i | 23% | -2% | 0.73µM*
O=C(COC(=O)c1cc(=O)c2ccccc2o1)Nc1cccc(Br)c1 | . | . | . | -24% | . | .
Cc1sc(NC(=O)c2ccco2)c(CN2CCN(c3ccccn3)CC2)c1C | 11% | 21µM* | ? | . | -2% | ?
O=C(CN1C(=O)CCSc2ccccc21)Nc1ccc2c(c1)OCCO2 | -3% | i | 13µM* | 9% | -5%[38.3 µM] | -6%
O=C(NCC(=O)N1CCCCCCC1)c1cccc([N+](=O)[O-])c1 | 2% | i | 21µM* | 16% | -1% | 0%
CCCN1C(=O)/C(=c2\sc3nc(=O)c(Cc4ccc(C)cc4)nn3c2=O)c2ccccc21 | 4% | i | i | 50µM* | -2% | -9%
CCCN1CCCC12Cc1ccccc1CN(C(=O)c1c(C)noc1C)C2 (centres undefined) | . | . | . | 1%[6.33 µM] | . | .
O=C(NCCc1ccccc1F)C1CC(=O)N(c2cccc(C(F)(F)F)c2)C1 (centres undefined) | -1% | i | 13µM* | -11% | -1% | 5%
Cc1ccc(-n2ncc3c(=O)n(CC(=O)NCc4ccco4)cnc32)cc1C | ? | 23µM* | ? | -6% | 5% | ?
COc1ccccc1-c1cc(N2CCN(c3ccccn3)CC2)c2onc(C)c2n1 | . | . | . | 89µM* | . | .
CC/C(C)=N/NC(=O)c1[nH]c2ccc(C)cc2c1-c1ccccc1 | ? | i | i | 7% | 4% | 12µM*
CN(C)c1cc[n+](CC(=O)Nc2cccc([N+](=O)[O-])c2)cc1 | 1% | ? | i | -1% | 0% | 0%
Cc1cc(C)nc(N2CCCC(C(=O)NCc3cccs3)C2)n1 (centres undefined) | -9% | i | 16µM* | 5% | 5%[38.3 µM] | -10%
N#Cc1cc2ccncc2c2ccccc12 | . | ? | i | -7% | -1% | .
O=C(N/N=C/c1cc(Cl)ccc1O)c1cccnc1 | 1.3µM* | ? | i | 2% | 0% | ?
CCOC(=O)C(NC(=O)/C=C/c1ccc2cc(OC)ccc2c1)C(=O)OCC | . | . | . | -19% | . | .
COc1ccc(/C=N/NC(=O)c2cccnc2)cc1CSc1nc2ccccc2s1 | 21µM* | ? | 12µM* | 29% | 7% | ?
COc1ccc2cc(CN(CC3CCCO3)S(=O)(=O)c3ccccc3)c(=O)[nH]c2c1 (centres undefined) | 3% | i | 21µM* | ? | . | 0%
C[n+]1ccc(C(c2c[nH]c3ccccc23)c2cc[n+](C)c3ccccc23)c2ccccc21 | . | 1.5µM* | i | . | . | .
O=C(CN1CCCCC1c1nc2ccccc2s1)NC(=O)Nc1ccc2c(c1)OCO2 (centres undefined) | . | . | . | -5% | . | .
Cc1ccc(C(=O)N2CCN(c3cccc(C)c3C)CC2)o1 | 8% | 16µM* | ? | ? | 2% | ?
SMILES | SW480 rereplic | KB-3-1 tox | KB-V1 cytotox | 12-LOX inh | PINK1 expr mod | MCF10A rerep
Cc1cccc(-n2c(-c3csc(C)c3C)n[nH]c2=S)c1 | 106% | i | ? | ? | 0% | 1%
COc1ccc(NC(=O)CCc2c[nH]c3ccccc23)cc1 | . | . | . | -9% | . | .
COCCCNC(=O)c1ccc2c(c1)N(Cc1ccccc1F)C(=O)c1ccccc1S2=O (centres undefined) | . | i | ? | 0% | 3% | .
CCCOc1cccc(C(=O)NC(=S)Nc2cccc(NC(=O)c3ccccc3Cl)c2)c1 | 7% | i | i | 13µM* | 6% | 26%
Cc1cccc(NC(=S)NC(=O)c2ccc(Br)o2)c1C | -3% | i | i | ? | 7% | 0%
CC1=NN(C(=O)Cn2nc([N+](=O)[O-])cc2C)C(O)(C(F)(F)F)C1 (centres undefined) | -1% | i | i | -10% | 4% | 2%
Cc1ccc(S(=O)(=O)NN=C2C(=O)C3CCC2C3Cl)cc1 (centres undefined) | -3% | i | i | 10µM* | 6% | 1%
COc1cc(NC(=O)c2nn(C)c(=O)c3ccccc23)cc(OC)c1OC | . | . | . | -15% | . | .
O=C1CCCN1CCCNCC1CCCCC1 | . | . | . | 47% | . | .
CCOc1cc2c3c(c1)C(C)CC(C)(C)N3C(=O)C2=O (centres undefined) | ? | i | 15µM* | -13% | 2%[38.3 µM] | ?
COc1ccc(C2c3ccc4ccccc4c3Oc3ncn(CCO)c(=N)c32)cc1OC (centres undefined) | ? | i | ? | . | 1% | -1%
CCCc1ccc(-c2cc(C(=O)N/N=C/c3ccc([N+](=O)[O-])o3)c3ccccc3n2)cc1 | 7.1µM* | 12µM* | 8.2µM* | 5% | 2% | 5µM*
Cc1ccc2cc(C(=O)NCC3CCS(=O)(=O)C3)[nH]c2c1 (centres undefined) | . | . | . | 12% | . | .
O=C(COC(=O)C12CC3CC(CC(C3)C1)C2)Nc1ccc(Cl)cc1[N+](=O)[O-] | . | . | . | 35% | . | .
Cc1ccc(C(=C2C3C=CC2C2C(=O)NC(=O)C32)c2ccc(C)cc2)cc1 (centres undefined) | 26% | ? | 15µM* | . | ? | ?
C[C@H](NC(=O)c1ccco1)C(=O)Nc1nnc(SCc2ccccc2)s1 | -4% | i | i | -17% | 0% | ?
COc1cccc(-c2onc3ccc(C4(C)OCCO4)cc23)c1 | 16% | i | i | -8% | -1% | 18µM*
O=C(NCCN1CCC(n2c(=O)[nH]c3ccccc32)CC1)c1cc(F)cc(F)c1 | . | i | i | ? | 1% | .
O=C(C=C(O)c1ccc(Cl)cc1)C(=O)NNC(=O)C(O)(c1ccccc1)c1ccccc1 | 18% | i | i | 14µM* | -2% | ?
Cc1cc(C)nc(SCNC(=O)c2ccccc2)n1 | 5.8µM* | i | i | 8% | 8%[38.3 µM] | ?
N#Cc1c(NC(=O)CSc2ccccn2)oc(-c2ccccc2)c1-c1ccccc1 | 10% | i | i | 0% | 6% | 21µM*
CCCCOC(=O)c1c(C)oc2ccc(NS(=O)(=O)c3ccc4c5c(cccc35)C(=O)N4)cc12 | 9% | ? | 15µM* | ? | -1% | ?
Cc1ccc(-n2c(-c3ccc(Br)cc3)c[n+]3c2CCc2ccc4cccnc4c2-3)cc1 | 15% | 2.6µM* | ? | ? | ? | ?
O=S(=O)(Nc1ccc2cn[nH]c2c1)c1ccc(Cl)cc1C(F)(F)F | . | . | . | -29% | . | .
